Results reported in PubChem BioAssay (Tox21).
Several values for one entry are separate records, joined by “and”; a condition that tells them apart may be missing. Identical values can stand only once. Inconclusive results are not listed. Where a call stands in place of a potency, no number is given. Some compounds were tested as several samples or in several runs, with calls that do not always agree. Activity calls are given as the source filed them. Unless noted, calls follow the shape of the dose curve; as a rule, active = well fitted curve in the direction sought with a large enough effect in the repeat runs; inconclusive = weak or mixed curves; inactive = no such curve, though single readings can be large; an effect the other way counts as inactive or inconclusive.

What was measured:
[1] = qHTS assay to identify aromatase inhibitors - cell viability counter screen (AID 743084);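 also: cells stimulated with testosterone during compound exposure; nearly all actives have a fitted effect of over 55% in size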; also: potency is read from the fitted curve at half-maximal effect
[2] = target: Aryl hydrocarbon receptor (Homo sapiens) (UniProt P35869); assay: qHTS assay to identify small molecule that activate the aryl hydrocarbon receptor (AhR) signaling pathway (AID 743085); also: nearly all actives have a fitted effect of over 15% in size; also: potency is read from the fitted curve at half-maximal effect;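 as to activation: HG2L7.5c1 human HepG2 liver cells with stably integrated DRE-driven firefly reporter; series mostly up to about 70 µM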
Procedure, shortened: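 Luminescence read-out: ONE-Glo reagent, 30 min at room temperature, in HG2L7.5c1 HepG2 reporter cells treated 24 h at 37C. Viability was measured beforehand by CellTiter-Fluor fluorescence after 30 min at 37C.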

[3] = qHTS assay to identify small molecule that activate the aryl hydrocarbon receptor (AhR) signaling pathway - cell viability counter screen (AID 743086); also: nearly all actives have a fitted effect of over 45% in size; also: potency is read from the fitted curve at half-maximal effect
Procedure, shortened: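 Cytotoxicity counter screen: CellTiter-Fluor signal (30 min, 37 C) in 4000 HepG2 cells/well carrying the DRE-luciferase reporter, following 24 h compound exposure at 37 C.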

[4] = target: Peroxisome proliferator-activated receptor gamma (Homo sapiens) (UniProt P37231); assay: qHTS assay to identify small molecule agonists of the peroxisome proliferator-activated receptor gamma (PPARg) signaling pathway (AID 743094; active = well fitted activation curve with a large enough effect in the signal ratio in the repeat runs, not every such curve was filed as active; the % refers to the signal ratio)
Procedure, shortened: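 GeneBLAzer PPARg UAS-bla HEK293H cells were plated, rested 5 h, then exposed to compounds for 17 h at 37C. Beta-lactamase activity was read by LiveBLAzer B/G FRET substrate fluorescence after 1 h at room temperature.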

[5] = qHTS assay to identify small molecule antagonists of the peroxisome proliferator-activated receptor gamma (PPARg) signaling pathway - cell viability counter screen (AID 743194); settings: Potency: co-treated with 50 nM rosiglitazone unless noted; also: nearly all actives have a fitted effect of over 55% in size; also: potency is read from the fitted curve at half-maximal effect
Procedure, shortened: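 Viability was measured as CellTiter-Glo luminescence in GeneBLAzer PPARg UAS-bla HEK293H cells. These cells had been exposed 17 h at 37 C to compounds together with rosiglitazone at 50 nM final, with the beta-lactamase readout taken in the same wells.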

[6] = qHTS assay for small molecule agonists of the antioxidant response element (ARE) signaling pathway (AID 743202; active = well fitted activation curve with a large enough effect in the signal ratio in the repeat runs, not every such curve was filed as active; the % refers to the signal ratio; also: potency is read from the fitted curve at half-maximal effect)
Procedure, shortened: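 An ARE-responsive beta-lactamase gene stably integrated in HepG2 cells serves as reporter. After 5 h plating and 16 h compound incubation at 37 C, fluorescence of the B/G FRET substrate was measured.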

[7] = qHTS assay for small molecule agonists of the antioxidant response element (ARE) signaling pathway - cell viability counter screen (AID 743203; calls by dose curve; also: nearly all actives have a fitted effect of over 55% in size; also: potency is read from the fitted curve at half-maximal effect)
Procedure, shortened: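 ARE-bla HepG2 cells were plated, rested 5 h at 37C/5% CO2, then exposed to compounds in DMSO for 16 h. Viability was read as CellTiter-Glo luminescence after 30 min at room temperature, in the same wells as the ARE screen.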

[8] = qHTS assay for small molecule activators of the heat shock response signaling pathway - cell viability counter screen (AID 743209); also: nearly all actives have a fitted effect of over 50% in size; also: potency is read from the fitted curve at half-maximal effect
Procedure, shortened: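 HSE-bla HeLa cells plated overnight, then exposed to Tox21 compounds (23 nL in DMSO) for 5 h at 37 C. After the bla reporter read, CellTiter-Glo was added in the same wells and luminescence read after 30 min at room temperature.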

[9] = qHTS assay for small molecule activators of the heat shock response signaling pathway (AID 743210; active = well fitted activation curve with a large enough effect in the signal ratio in the repeat runs, with a control signal flat, not every such curve was filed as active; the % refers to the signal ratio;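 also: HeLa cells with beta-lactamase reporter driven by heat shock elements; series mostly up to about 63 µM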)
Procedure, shortened: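 In HSE-bla HeLa cells, 5 h compound incubation (37 C) precedes addition of LiveBLAzer B/G substrate; after 2.5 h at room temperature, fluorescence intensity indicates reporter induction.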

[10] = target: Peroxisome proliferator-activated receptor gamma (Homo sapiens) (UniProt P37231); assay: qHTS assay to identify small molecule antagonists of the peroxisome proliferator-activated receptor gamma (PPARg) signaling pathway (AID 743191; calls by dose curve; also: nearly all actives have a fitted effect of over 30% in size; also: potency is read from the fitted curve at half-maximal effect)
Procedure, shortened: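 Beta-lactamase reporter under UAS control in HEK293H PPARg-bla cells; compound treatment 17 h at 37C. Read-out: fluorescence intensity after 1 h room-temperature incubation with LiveBLAzer B/G FRET substrate.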

Chain of Peroxisome proliferator-activated receptor gamma (Homo sapiens) (P37231 whole entry, looked up): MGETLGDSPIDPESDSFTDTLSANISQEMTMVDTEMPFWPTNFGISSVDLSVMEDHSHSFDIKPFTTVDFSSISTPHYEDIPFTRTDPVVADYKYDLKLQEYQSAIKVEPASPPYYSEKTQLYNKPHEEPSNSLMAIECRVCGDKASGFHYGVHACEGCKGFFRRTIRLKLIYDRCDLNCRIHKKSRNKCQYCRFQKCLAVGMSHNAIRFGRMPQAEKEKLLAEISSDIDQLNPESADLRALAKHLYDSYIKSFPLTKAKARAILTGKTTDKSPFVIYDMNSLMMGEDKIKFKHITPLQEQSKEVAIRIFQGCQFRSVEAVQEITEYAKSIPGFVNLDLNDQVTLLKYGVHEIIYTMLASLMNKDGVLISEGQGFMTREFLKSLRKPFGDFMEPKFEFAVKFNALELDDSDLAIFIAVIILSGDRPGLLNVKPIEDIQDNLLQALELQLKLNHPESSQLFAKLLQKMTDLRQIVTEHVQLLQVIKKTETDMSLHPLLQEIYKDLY
Chain of Aryl hydrocarbon receptor (Homo sapiens) (P35869 whole entry, looked up): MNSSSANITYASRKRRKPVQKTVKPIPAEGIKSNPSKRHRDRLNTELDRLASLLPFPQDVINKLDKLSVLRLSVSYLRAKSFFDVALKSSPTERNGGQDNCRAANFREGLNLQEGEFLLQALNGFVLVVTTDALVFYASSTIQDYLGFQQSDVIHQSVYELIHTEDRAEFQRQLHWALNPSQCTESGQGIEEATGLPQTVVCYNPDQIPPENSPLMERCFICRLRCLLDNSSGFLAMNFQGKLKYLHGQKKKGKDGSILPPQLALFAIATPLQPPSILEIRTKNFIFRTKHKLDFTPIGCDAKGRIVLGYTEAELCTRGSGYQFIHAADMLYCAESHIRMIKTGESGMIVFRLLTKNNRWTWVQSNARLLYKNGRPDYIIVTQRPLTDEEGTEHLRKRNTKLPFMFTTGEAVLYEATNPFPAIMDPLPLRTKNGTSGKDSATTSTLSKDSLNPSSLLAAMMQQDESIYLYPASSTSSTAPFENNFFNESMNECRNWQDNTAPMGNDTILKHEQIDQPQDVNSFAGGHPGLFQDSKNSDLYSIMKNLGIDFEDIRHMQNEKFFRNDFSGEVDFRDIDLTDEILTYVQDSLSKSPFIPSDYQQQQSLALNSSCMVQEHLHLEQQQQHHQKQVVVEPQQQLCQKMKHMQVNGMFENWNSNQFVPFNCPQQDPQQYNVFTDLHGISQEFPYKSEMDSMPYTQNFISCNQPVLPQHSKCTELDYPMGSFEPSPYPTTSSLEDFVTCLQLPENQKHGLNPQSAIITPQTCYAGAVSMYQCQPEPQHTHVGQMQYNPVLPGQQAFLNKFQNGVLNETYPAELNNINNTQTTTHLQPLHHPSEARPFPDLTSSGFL

Compound	Potency [1]	Potency [2]	Potency [3]	Potency [4]	Potency [5]	Potency [6]	Potency [7]	Potency [8]	Potency [9]	Potency [10]
CCOC(=O)c1ccccc1N	inactive	inactive	inactive	inactive	inactive	inactive	inactive	inactive	inactive	
CCOP(=S)(OCC)SCn1c(=O)oc2cc(Cl)ccc21	inactive	32.9 µM (active) and 61.1 µM (active)	inactive	inactive		9.69 µM (active)	inactive	inactive	inactive	inactive
ClCc1ccccn1	inactive	inactive	inactive	inactive	inactive	inactive	inactive	inactive	inactive	inactive
CCC/C=N/O	inactive	inactive	inactive	inactive	inactive	inactive	inactive	inactive	inactive	
CC(C)Nc1nc(Cl)nc(NC(C)C)n1	inactive	inactive	inactive	inactive	inactive	inactive	inactive	inactive	inactive	inactive
CN(C)c1nc(=O)n(C2CCCCC2)c(=O)n1C	inactive	inactive	inactive	inactive	inactive	inactive	inactive	inactive	inactive	inactive
Clc1ccccc1-c1nnc(-c2ccccc2Cl)nn1	inactive	inactive	inactive	inactive	inactive	inactive	inactive	inactive	inactive	inactive
CCCCOCCOC(C)=O	inactive	inactive	inactive	inactive	inactive	inactive	inactive	inactive	inactive	
COc1ccc(O)c(C(C)(C)C)c1	inactive	inactive	inactive	inactive	inactive		inactive	inactive	inactive	inactive
COP(=S)(OC)Oc1ccc(S(=O)(=O)N(C)C)cc1	inactive	inactive	inactive	inactive	inactive		inactive	inactive	inactive	inactive
Cc1cc(Cl)ccc1N=CN(C)C	inactive	inactive	inactive	inactive	inactive	inactive	inactive	inactive		
S=c1[nH]c2ccccc2[nH]1	inactive	68.6 µM (active)	inactive	inactive	inactive		inactive	inactive	inactive	inactive
CCOP(=S)(OCC)OP(=S)(OCC)OCC	inactive	inactive	inactive	inactive	inactive	inactive	inactive	inactive	inactive	inactive
O=NN(c1ccccc1)c1ccccc1	inactive	inactive	inactive	inactive	inactive	inactive	inactive	inactive	inactive	inactive
NN=C(N)N	inactive	30.6 µM (active)	inactive	inactive	inactive	inactive	inactive	inactive	inactive	inactive
C[C@]12CC[C@H]3[C@@H](CCC4=CC(=O)CC[C@@H]43)[C@@H]1CC[C@@H]2O	inactive	inactive	inactive	inactive	inactive	34.1 µM (active)	inactive	inactive	inactive	
N#Cc1cccnc1	inactive	inactive	inactive	inactive	inactive	inactive	inactive	inactive	inactive	inactive
CC1=C(C(=O)Nc2ccccc2)SCCO1	inactive	27.8 µM (active) and 24.3 µM (active)	inactive	inactive	inactive	inactive	inactive	inactive	inactive	inactive
N#Cc1nn(-c2c(Cl)cc(C(F)(F)F)cc2Cl)c(N)c1S(=O)C(F)(F)F (configuration not stated)	inactive	inactive	inactive and 30.8 µM (active)	inactive	inactive			inactive		inactive
CCCCC(C#N)(Cn1cncn1)c1ccc(Cl)cc1 (configuration not stated)	inactive	inactive	inactive	inactive	inactive	inactive	inactive	inactive	inactive	inactive
ClC(Cl)=C(Cl)C(Cl)=C(Cl)Cl	inactive	inactive	inactive	inactive	inactive	inactive	inactive	inactive	inactive	inactive
COP(=O)(NC(C)=O)SC (configuration not stated)	inactive	inactive	inactive	inactive	inactive	inactive	inactive	inactive	inactive	inactive
C[N+](C)(C)CC(=O)[O-]	inactive	inactive	inactive	inactive	inactive	inactive	inactive	inactive		
[CH3][Sn]([Cl])([Cl])[Cl]	inactive	inactive	inactive	inactive	inactive	inactive	inactive	inactive	inactive	inactive
N#CCCCCC#N	inactive	inactive	inactive	inactive	inactive	inactive	inactive	inactive	inactive	inactive
CC(C)(O)C#N	inactive	inactive	inactive	inactive	inactive	inactive	inactive	inactive	inactive	

Compound	Potency [1]	Potency [2]	Potency [3]	Potency [4]	Potency [5]	Potency [6]	Potency [7]	Potency [8]	Potency [9]	Potency [10]
CNC(=O)Oc1cccc2c1OC(C)(C)C2	inactive	inactive	inactive	inactive	inactive	inactive	inactive	inactive	inactive	inactive
Cc1ccc(N=CN(C)C=Nc2ccc(C)cc2C)c(C)c1	inactive	inactive and 48.8 µM (active)	inactive	inactive		inactive	inactive	inactive	inactive	inactive
COP(=S)(OC)SCn1nnc2ccccc2c1=O	inactive	inactive	inactive	inactive	inactive	inactive	inactive	inactive	inactive	49 µM (active)
ClCC(Cl)CCl			inactive		inactive	inactive	inactive	inactive	inactive	
Clc1cccc(C(Cl)(Cl)Cl)n1	inactive		inactive	inactive	inactive	inactive	inactive	inactive	inactive	inactive
c1ccc2c(c1)Nc1ccccc1S2	inactive		inactive	inactive	inactive	inactive	inactive	inactive	inactive	inactive
CCN(CC)C(=O)C(C)Oc1cccc2ccccc12 (configuration not stated)	inactive	54.9 µM (active) and 30.6 µM (active)		inactive	inactive	inactive	inactive	inactive	inactive	inactive
[Cl-].[Cl-].[Cl-].[Fe+3]	inactive	inactive	inactive		inactive	inactive	inactive	inactive	inactive	
CN(C)c1ccccc1			inactive		inactive	inactive	inactive	inactive	inactive	
CC(O)CN(CC(C)O)CC(C)O (configuration not stated)	inactive		inactive		inactive	inactive	inactive	inactive	inactive	
O=[N+]([O-])c1ccc(Nc2ccccc2)cc1	30.9 µM (active) and 27.3 µM (active)	inactive	24.5 µM (active) and 24.3 µM (active)				34.4 µM (active)	inactive and 27.5 µM (active)	inactive	
CS(=O)(=O)NC(=O)c1cc(Oc2ccc(C(F)(F)F)cc2Cl)ccc1[N+](=O)[O-]	inactive	inactive	inactive	inactive	inactive		inactive	inactive	inactive	
O=[N+]([O-])c1ccc(Cl)c([N+](=O)[O-])c1	6.21 µM (active) and 6.86 µM (active)	inactive	24.7 µM (active) and 27.3 µM (active)		11.1 µM (active) and 9.77 µM (active)		12.4 µM (active) and 6.86 µM (active)	9.92 µM (active) and 4.9 µM (active)		8.85 µM (active) and 8.71 µM (active)
N#CC(c1ccccc1)c1ccccc1	inactive		inactive	inactive	inactive	inactive	inactive	inactive	inactive	inactive
CC(C)(c1ccc(OCC2CO2)cc1)c1ccc(OCC2CO2)cc1 (configuration not stated)	inactive	inactive	inactive		55.7 µM (active)	61.1 µM (active)	inactive	inactive		
CCCCCCCC[N+](C)(CCCCCCCC)CCCCCCCC	17.2 µM (active) and 4.86 µM (active) and 27.3 µM (active)	inactive	inactive and 24.3 µM (active)		7.75 µM (active) and 3.47 µM (active) and 5.49 µM (active)		12.2 µM (active) and 19.4 µM (active) and 8.63 µM (active)	13.8 µM (active) and 4.37 µM (active)		
CCOP(=O)(O)OCC (tested in a mixture with another compound)	inactive and 24.1 µM (active)		inactive and 30.4 µM (active)			inactive	inactive and 17.1 µM (active)	inactive		
CCCCSP(=O)(SCCCC)SCCCC	inactive	inactive	inactive	inactive	inactive	inactive	inactive	inactive	inactive	
C=C(C)C#N	inactive	inactive	inactive		inactive	inactive	inactive	inactive	inactive	
N#Cc1c(Cl)c(Cl)c(Cl)c(C#N)c1Cl	1.69 µM (active) and 1.93 µM (active)	inactive	inactive and 21.7 µM (active)		2.41 µM (active) and 1.55 µM (active)		10.7 µM (active) and 3.86 µM (active)	854 nM (active) and 616 nM (active)		
COc1ccc(CO)cc1	inactive	inactive	inactive		inactive	inactive	inactive	inactive	inactive	
CCCCCCCCCC(CC)c1ccc(S(=O)(=O)O)cc1 (configuration not stated)	inactive		inactive		inactive and 15.5 µM [setting not given] (active)	inactive		inactive and 39.9 µM (active)		
C=CC(=O)OCC(CC)(COC(=O)C=C)COC(=O)C=C	6.28 µM (active) and 6.86 µM (active)	inactive	31.5 µM (active) and 27.3 µM (active)		28.3 µM (active) and 9.77 µM (active)		inactive and 61.1 µM (active)	3.56 µM (active) and 1.55 µM (active)		
CCC[CH2][Sn]([Cl])([CH2]CCC)[CH2]CCC	1.54 µM (active) and 3.06 µM (active)	inactive	2.17 µM (active) and 3.44 µM (active)		1.38 µM (active) and 1.1 µM (active)		771 nM (active) and 1.09 µM (active)	1.74 µM (active) and 2.75 µM (active)		
CC(C)(c1ccccc1)c1ccc(O)c(C(C)(C)c2ccccc2)c1	48.1 µM (active)	inactive	inactive		15.3 µM (active) and 19.5 µM (active)		54 µM (active) and 21.7 µM (active)	48.5 µM (active) and 24.5 µM (active)		
C[C@]12CCC(=O)C=C1CC[C@@H]1[C@@H]2CC[C@@]2(C)[C@H]1CC[C@]2(C)O	inactive	inactive	inactive	inactive	inactive		inactive	inactive	inactive	
